Test results from PubChem BioAssay AID1259415 (National Center for Advancing Translational Sciences (NCATS), 2018).
Hit rate of the full screen: of about 410,000 compounds, about 18,000 (4.4%) were called active. About 7% were inconclusive and are not listed. This excerpt belongs to a sample that is enriched for actives. Values without a mark were called inactive. No stated cut-off is given here; in the data, active means activity change below about -60%; inconclusive means no clear call, values can overlap the other calls; inactive means above about -39%.
On the % scale 0 is the no-effect control and ±100 the full control effect.

Experiment: qHTS Assay for inhibitors of the human cytomegalovirus (HCMV)
Details: HFF cells, HCMV-luciferase reporter, 72 h; at 57.5 µM; stronger effect = lower value
Procedure, shortened: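 Human foreskin fibroblasts infected with luciferase-reporter HCMV at MOI 1 PFU/cell, compounds at two doses. Luciferase measured 72 h post infection; normalized to buffer-only basal and Salinomycin (10uM) controls.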
For `COc1ccc(S(=O)(=O)N2CCOCC2)cc1NC(=O)CSc1nnc(NC2CC2)s1`, the activity change, negative = inhibition was 18.1%. With `O=C(NCCCc1ccccc1)C(=O)c1c[nH]c2ccccc12` the activity change, negative = inhibition was 21.3%. Work on `Cc1ccc(-c2cc(=O)c3ccc(F)cc3[nH]2)cc1` yielded an activity change, negative = inhibition of 3.06%. Work on `COc1ccc(-c2noc(-c3ccc(N4CCN(c5ccccc5)CC4)c([N+](=O)[O-])c3)n2)cc1OC` yielded an activity change, negative = inhibition of 14.1%. Compound `O=C1[C@@H]2C(Cc3ccc(O)cc3)NC3(C(=O)Nc4ccc(F)cc43)[C@@H]2C(=O)N1c1ccc(F)cc1` (some centres undefined) has an activity change, negative = inhibition of 5.54%. In the case of `CC1=CC(C)(C)Nc2ccc(OC(=O)CN3C(=O)C4CCCCC4C3=O)cc21` (centres undefined), the activity change, negative = inhibition is reported as -63% (active). With `CCCc1cc(=O)[nH]c(SCC(=O)c2c(N)n(CC(C)C)c(=O)n(C)c2=O)n1` the activity change, negative = inhibition was -60.6% (active). For `Cc1cccc2cc3c(N)c(C(=O)N4CCCc5ccccc54)sc3nc12`, the activity change, negative = inhibition was -66.1% (active). With `O=C(NCc1nnnn1-c1ccc(Cl)cc1)c1ccc([N+](=O)[O-])o1` the activity change, negative = inhibition was -63.2% (active). `COc1ccc2c(c1)CCc1c(C(=O)Nc3cc(C)ccc3O)noc1-2` showed an activity change, negative = inhibition of -8.9%. Compound `Cc1c(Cl)cccc1NC(=O)CCS(=O)(=O)c1ccc2c(c1)oc(=O)n2C` has an activity change, negative = inhibition of -4.78%. For `COc1ccc(CCNc2ncnc3c2cnn3-c2ccc(C)cc2)cc1`, the activity change, negative = inhibition was -8.18%. For `CC(=O)N1CCCc2cc(S(=O)(=O)N3CCC(C(=O)NCc4ccc(F)cc4)CC3)ccc21`, the activity change, negative = inhibition was 7.04%. Work on `COc1ccc(NS(=O)(=O)c2cc(NC(=O)CC(=O)c3ccc([N+](=O)[O-])cc3)ccc2C)cc1` yielded an activity change, negative = inhibition of -28.9%. In the case of `CC(=O)c1cc(-c2ccccc2)[nH]c1N1CCCC1`, the activity change, negative = inhibition is reported as 30.4%. For `O=C(Nc1ccccc1N1CCCC1)c1ccc(F)c(S(=O)(=O)N2CCOCC2)c1`, the activity change, negative = inhibition was -11.8%. `COc1cc(Nc2nc(-c3ccc(OC)c(OC)c3)nc3ccccc23)cc(OC)c1` gave an activity change, negative = inhibition of -33.1%. Compound `CCOc1ccc(OCC)c(NC(=O)c2cc(C)nc3c2c(C)nn3-c2cccc(Cl)c2C)c1` has an activity change, negative = inhibition of 5.03%. Work on `CCCCN(CC)CCCNC(=O)Cn1ncc2c([nH]c3ccc(C)cc32)c1=O` yielded an activity change, negative = inhibition of -8.89%. With `CC(=O)c1cccc(NC(=O)C2CCCN(S(=O)(=O)c3cccc4nonc34)C2)c1` (centres undefined) the activity change, negative = inhibition was 8.09%. With `CSc1ncnc2sc(C)c(C)c12` the activity change, negative = inhibition was -17.9%. In the case of `COc1ccccc1Nc1ncc(C(C)=O)c(C)n1`, the activity change, negative = inhibition is reported as 16.2%. With `CCOc1ccccc1NC(=O)Cn1c(=O)n(Cc2ccco2)c(=O)c2sc3ccccc3c21` the activity change, negative = inhibition was 30.3%. For `CCNC(=O)C1CCCN(C(=O)c2ccc(OC)cc2OC)CC1` (centres undefined), the activity change, negative = inhibition was -11.4%. With `Cc1ccc(O)c(NC(=O)c2cc(-c3ccc(F)cc3)no2)c1` the activity change, negative = inhibition was -17.5%. In the case of `CCOC(=O)[C@]12CCC=C1N(Cc1ccco1)C(=O)[C@H](CC(=O)N1CCSCC1)C2`, the activity change, negative = inhibition is reported as -10.1%. In the case of `COc1ccc([N+](=O)[O-])cc1NCC(=O)c1ccc(C)cc1`, the activity change, negative = inhibition is reported as 23.3%. `Cc1nc(N2CCOCC2)c2c(C(=O)NCc3cccc(Cl)c3)c(C)oc2n1` gave an activity change, negative = inhibition of -10.3%. `NC(=O)C1CCN(C(=O)c2ccc(F)c(S(=O)(=O)N3CCOCC3)c2)CC1` gave an activity change, negative = inhibition of -6.8%. Compound `CC1(C)CC(=O)C=C(c2ccc(Cl)c(C(F)(F)F)c2)C1` has an activity change, negative = inhibition of -4.75%. For `Cc1ccc(C)c(NC(=O)c2ccc3nccnc3c2)c1`, the activity change, negative = inhibition was -67% (active). For `O=C(NCc1ccccc1)C1=C[C@@H](C2CCCCC2)C[C@@H](OCc2ccc(CO)cc2)O1`, the activity change, negative = inhibition was -86.3% (active). Compound `CC(=O)c1ccc(N2CCN(S(=O)(=O)c3ccc4c(c3)CC(=O)N4C)CC2)cc1` has an activity change, negative = inhibition of -36.7%. Compound `COc1cc(NC(=O)C2=CC(c3ccc(C)cc3)=NS(=O)(=O)N2C)cc(OC)c1OC` has an activity change, negative = inhibition of 8.94%. `COC(=O)CC(=O)N1CCN(c2ccc(Cl)c(Cl)c2)CC1` gave an activity change, negative = inhibition of -31.5%. For `COc1cc(C(=O)N(C)Cc2cccc(OC)c2OC)ccc1OCC(=O)Nc1cccc(C(F)(F)F)c1`, the activity change, negative = inhibition was -86.1% (active). Work on `COc1cccc(NC(=O)C2CCN(c3cc(C)nc4c(-c5ccc(Cl)cc5)c(C)nn34)CC2)c1` yielded an activity change, negative = inhibition of -5.4%. `Cc1ccc2c(c1)-c1c(cnn1CC(=O)Nc1ccccc1C#N)CO2` gave an activity change, negative = inhibition of -27.6%. `CCOC(=O)N1CCN(C(c2ccnc3ccccc23)c2nnnn2-c2c(C)cccc2C)CC1` (centres undefined) gave an activity change, negative = inhibition of -0.353%. Work on `CC(C)Cn1c(N)c(C(=O)COC(=O)CN2C(=O)C3CC=CCC3C2=O)c(=O)n(C)c1=O` (centres undefined) yielded an activity change, negative = inhibition of -31.7%. `COc1ccccc1CNC(=O)COC(=O)c1sc(C)nc1C` gave an activity change, negative = inhibition of -2.84%. `O=C(/C=C/c1c(F)cccc1Cl)Nc1nn[nH]n1` gave an activity change, negative = inhibition of -8.32%. Work on `C=CCn1c(O)c(/C=N/N2CCOCC2)c(=O)[nH]c1=S` yielded an activity change, negative = inhibition of -8.35%. For `CCSc1nnc(NC(=O)c2cc(=O)c3cc(C)c(C)cc3o2)s1`, the activity change, negative = inhibition was 1.6%. Work on `Cc1cccc(S(=O)(=O)c2cn(Cc3ccccc3)c3cc(N4CCOCC4)c(F)cc3c2=O)c1` yielded an activity change, negative = inhibition of 17.2%. `O=C(Nc1ccc(-c2nc3cc(NC(=O)c4ccccc4Cl)ccc3o2)cc1)c1ccccc1Cl` gave an activity change, negative = inhibition of -35.6%. With `CNC(=O)/C(C#N)=C/c1c(F)cccc1Cl` the activity change, negative = inhibition was -80.3% (active). Work on `COc1ccccc1Cc1c(-c2ccc(Cl)cc2)nc2c3ccccc3ccn12` yielded an activity change, negative = inhibition of 22.4%. For `Cc1ccccc1N(C(=O)CNC(=O)c1cccs1)C(C(=O)NC1CCCC1)c1ccncc1` (centres undefined), the activity change, negative = inhibition was 62.4%. With `CC(C)(C)C(=O)CCN1C(=O)C2(OCCO2)c2ccccc21` the activity change, negative = inhibition was 1.52%. `COc1ccc(CCNS(=O)(=O)c2cccc([N+](=O)[O-])c2)cc1` gave an activity change, negative = inhibition of -2.78%. Work on `CCC(=O)N1CCc2cc(Br)cc(S(=O)(=O)CCC(=O)N3CCN(c4ccc(F)cc4)CC3)c21` yielded an activity change, negative = inhibition of 25.8%. For `COc1cc2nc(NCC(C)c3ccccc3)n3nc(-c4ccccc4)nc3c2cc1OC` (centres undefined), the activity change, negative = inhibition was 5.32%. `Cc1ccc(Cl)cc1NC(=O)C1CCN(S(C)(=O)=O)CC1` showed an activity change, negative = inhibition of 22%. For `COc1ccc(CCNc2ncnc3onc(-c4ccc(Cl)cc4)c23)c(OC)c1`, the activity change, negative = inhibition was 0.256%. For `CCOc1ccccc1NC(=O)Cn1c(=O)n(-c2cccc(C)c2)c(=O)c2c1c1cc(OC)ccc1n2C`, the activity change, negative = inhibition was 19.1%. With `Cc1cc(NC(=O)CCC(=O)N(CC(=O)NCC2CCCO2)c2ccccc2)no1` (centres undefined) the activity change, negative = inhibition was -24.8%. In the case of `CCOC(=O)/C=C/C(=O)OCC(=O)NC(c1ccccc1)c1ccccc1`, the activity change, negative = inhibition is reported as -66.5% (active). In the case of `CCOC(=O)c1cccc(NC(=O)C2CCCN(S(=O)(=O)c3cnc[nH]3)C2)c1` (centres undefined), the activity change, negative = inhibition is reported as -78.2% (active). With `Cc1cccc(N=Nc2c(O)[nH]c3ccc(F)cc23)c1` the activity change, negative = inhibition was 101%. `COc1ccc(Sc2ccc(NC(=O)c3cccc(Cl)c3)cc2C#N)cc1` gave an activity change, negative = inhibition of -22.8%. In the case of `COc1ccc(C(C(=O)NC2CCCCC2)N(C(=O)CCl)c2ccccc2Cl)cc1` (centres undefined), the activity change, negative = inhibition is reported as -97.5% (active). `Cc1ccc(C(=O)Nc2ccc(OCc3cc(=O)n4c5c(sc4n3)CCCC5)cc2)cc1` showed an activity change, negative = inhibition of 7.24%. For `COc1cccc2sc(Nc3nc(C)c(C(C)=O)s3)nc12`, the activity change, negative = inhibition was -77% (active). For `O=c1[nH]c2ccccc2n1C1CCN(CCOc2ccccc2)CC1`, the activity change, negative = inhibition was -29.7%. Compound `Cn1c(C(=O)N2CCC(C(=O)N3CCN(c4ccccc4)CC3)CC2)cc2sccc21` has an activity change, negative = inhibition of -22.9%. In the case of `Cc1ccc2nc(-c3ccc(C)c(NC(=O)Cc4ccccc4)c3)oc2c1`, the activity change, negative = inhibition is reported as 38%. In the case of `CSCCC(c1nnnn1C(C)(C)C)N1CCC(n2c(=O)[nH]c3ccccc32)CC1` (centres undefined), the activity change, negative = inhibition is reported as -37.7%. `Cc1n[nH]c(=O)nc1N/N=C/c1cccs1` gave an activity change, negative = inhibition of 11.4%. In the case of `O=C(CC1Oc2ccccc2NC1=O)NCc1ccc(F)cc1` (centres undefined), the activity change, negative = inhibition is reported as -9.67%. For `NS(=O)(=O)c1ccc(N=Nc2c(O)[nH]c3ccc(Br)cc23)cc1`, the activity change, negative = inhibition was -60.1% (active). For `COc1cc(OC)cc(-c2nc3nc(C)c(CCC(=O)Nc4ccc(C)cc4)c(C)n3n2)c1`, the activity change, negative = inhibition was 22.9%. For `O=C(OCCN1CCOCC1)C1(c2ccccc2)CCCC1`, the activity change, negative = inhibition was -35.5%. With `CC1(C)CC(=O)C=C(c2ccc3ncccc3c2)C1` the activity change, negative = inhibition was -83.3% (active). For `N#C/C(=C/c1ccc(N2CCCCC2)o1)C(=O)NCCc1c[nH]c2ccccc12`, the activity change, negative = inhibition was -60.4% (active). Work on `CC(=O)Nc1cccc(NC(=O)CSc2cn(CC(=O)N3CCCC3)c3ccccc23)c1` yielded an activity change, negative = inhibition of -3.21%. Work on `C[C@H]1CN([C@@H](C)CO)C(=O)CCCn2nncc2CO[C@@H]1CN(C)C(=O)Nc1ccc(N2CCN(C)CC2)cc1` yielded an activity change, negative = inhibition of -20.2%. With `COc1ccc(-c2nc(Cn3c(=O)cc(C)c4c(C)nn(-c5ccccc5)c43)c(C)o2)c(OC)c1` the activity change, negative = inhibition was -2.37%. With `CCOc1ccc(C(CC(=O)O)NC(=O)COc2ccccc2)cc1` (centres undefined) the activity change, negative = inhibition was 36.3%. For `Cc1cc(Cl)c(S(=O)(=O)NCCC(=O)O)cc1OCC(N)=O`, the activity change, negative = inhibition was 8.87%. For `CSc1nc2ccc(C)cc2c(=O)n1-c1cccnc1`, the activity change, negative = inhibition was -87.3% (active). Work on `COc1ccc(Cn2c(=O)n(-c3ccccc3C)c(=O)c3c4c(sc32)CN(C(C)=O)CC4)cc1` yielded an activity change, negative = inhibition of 3.89%. `CC(=O)Nc1ccc(S(=O)(=O)NC2(C(F)(F)F)C(=O)NC(C)=C2C#N)cc1` (centres undefined) gave an activity change, negative = inhibition of -29.9%. Compound `CC1(C(=O)NCc2cccc3ccccc23)CCN1Cc1ccc(-c2ccccc2)o1` (centres undefined) has an activity change, negative = inhibition of -20.5%. In the case of `CC(C)C(=O)Nc1nc2c(s1)CC(C(C)(C)C)CC2` (centres undefined), the activity change, negative = inhibition is reported as 36.6%. In the case of `Cc1ccsc1C(=O)OCC(=O)c1cc(C)n(CC2CCCO2)c1C` (centres undefined), the activity change, negative = inhibition is reported as -75.9% (active). Compound `COc1ccc(C(=O)Nc2cccc(C(=O)OCc3cc(=O)n4c5c(sc4n3)CCCC5)c2)cc1` has an activity change, negative = inhibition of -36%. For `CN1CCN(C(CNC(=O)c2ccccc2F)c2ccc3c(c2)OCO3)CC1` (centres undefined), the activity change, negative = inhibition was 12.6%. `CCc1ccc(NC(=O)CN2C(=O)C(c3ccccc3)=NC23CCCCCC3)cc1` showed an activity change, negative = inhibition of 16.1%.
